Assay outcomes from PubChem BioAssay.
HepG2 tox-1 – counter-screen for TGF-b inhibitors: cytotoxicity in HepG2 cells; HepG2 CAGA-GFP viability, ATP luminescence, 18 h; Potency, µM (highest dose often 46.1 µM), hits mostly cytotoxic; 410,000 compounds, 0.76% hits; AID 588856
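CellTiter-Glo luminescence gave cytotoxicity after 18 hours at 37 degrees C. The cells were HepG2 CAGA-GFP in 1% FBS DMEM, stimulated with 500 pg/mL TGF-beta after compound addition. %Activity was normalised to no-cell wells (complete cell-killing) and DMSO (no toxicity), and curves were fitted and classified.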
Giardia kill – Giardia lamblia killing; AID 540267; Giardia lamblia trophozoite viability; activity change, % at 7.66 µM, hits read low; 340,000 compounds, 0.15% hits; in the data active = activity change below about -80%; inconclusive = between about -30% and that limit;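 note: parasites exposed to compound for two days anaerobically before the ATP read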
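Luminescent ATP signal served as the viability read-out, measured 15-30 min after adding ATP detection reagent to trophozoites that had been incubated with compounds for 48 hrs at 37 deg C anaerobically at 100 cells/well.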
ATXN2 expr inh – reduces ATXN2 reporter expression in HEK-293 cells | HEK-293 ATXN2-luciferase reporter, luminescence, 24 h | Potency, µM (top dose mostly 57 µM), hits mostly inhibitors | 360,000 compounds, 0.72% hits | AID 1745845; note: nearly all actives have a fitted effect of over 55% in size
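qHTS (up to 57 uM final) was run with 24 h compound exposure of reporter cells at 37 °C. Each well was multiplexed: SteadyGlo luminescence measured ATXN2-luciferase expression after a fluorogenic Gly-Phe-AFC viability readout (25 uM final).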
S2 tox – viability counter-screen for ATXN expression inhibitors; AID 651635; 400,000 compounds, 0.49% hits; S2 cells (HEK-293 line with an ATXN2-luciferase reporter) viability, CellTiter-Fluor protease fluorescence, 24 h; Potency, µM (doses to about 56.7 µM), actives largely listed as cytotoxic; note: nearly all actives have a fitted effect of over 40% in size
uPA surface inh – inhibitors of cell surface uPA generation; 330,000 compounds, 0.31% hits; cell surface uPA generation assay, qHTS; Potency, µM (series often up to 38.3 µM), usual class: inhibitors; active = well fitted inhibition curve with a large enough effect; inconclusive = small, poorly fitted or top-dose-only effect; inactive = no such curve, though single readings can be large or run the other way; tested in mouse RAW 264.7 cells; note: nearly all actives have a fitted effect of over 55% in size
TGFb inhibitor – blocks TGF-b signaling | HepG2 CAGA-GFP TGF-b/SMAD3 reporter, GFP fluorescence, 18 h; TGF-beta stimulated, 500 pg/mL final | Potency, µM (series often up to 46.1 µM), actives largely listed as inhibitors | 410,000 compounds, 1.2% hits | AID 588855; note: nearly all actives have a fitted effect of over 65% in size
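Read-out: total well GFP (ex488/em500-530) summed from mean per-cell fluorescence. Cells: HEPG2 CAGA-GFP, 1% FBS DMEM, 18 h at 37 degrees C with 500 pg/mL final TGF-beta. Unstimulated wells served as the full-inhibition control; stimulated DMSO wells = 0%.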
TGFb CAGA inh – confirmation of TGF-b signaling inhibitors in HepG2 reporter cells; AID 720534; 1,600 compounds, 63% hits; Potency, µM (titrated, usually from 46.1 µM), usual class: inhibitors; shares compounds with TGFb inhibitor; HepG2 CAGA-GFP TGF-b reporter, GFP fluorescence, 18 h; cells stimulated with TGF-beta, 500 pg/mL; note: nearly all actives have a fitted effect of over 65% in size
HepG2 tox-2 – counter-screen for TGF-b inhibitors: cytotoxicity in HepG2 cells; shares compounds with TGFb inhibitor; 1,600 compounds, 27% hits; AID 720535; Potency, µM (top dose mostly 46.1 µM), usual class: inhibitors; HepG2 CAGA-GFP viability, ATP luminescence, 18 h; cells stimulated with TGF-beta, 500 pg/mL; note: nearly all actives have a fitted effect of over 70% in size
CCL64 TGFb inh – blocks TGF-b signaling in CCL64 reporter cells | shares compounds with TGFb inhibitor | CCL64 CAGA-GFP reporter, TGF-b stimulated, GFP fluorescence, 18 h | Potency, µM (top dose mostly 46.1 µM), usual class: inhibitors | 1,600 compounds, 41% hits; note: nearly all actives have a fitted effect of over 65% in size
COP TGFb inh – blocks TGF-b signaling in HepG2 COP reporter; shares compounds with TGFb inhibitor; HepG2 COP-GFP TGF-b reporter, GFP fluorescence, 18 h; cells stimulated by added recombinant TGF-beta; Potency, µM (titrated, usually from 46.1 µM), usual class: inhibitors; 1,600 compounds, 3% hits; note: nearly all actives have a fitted effect of over 70% in size
Each line names hits and unclear results; the compound was inactive in the other large screens (follow-up assays come after a bar, where shown). Shown are actives, neighbours in structure and some others; about 2.6% of the full set was active somewhere. Unless noted, calls come from the whole dose curve; as a rule, active = well fitted curve in the direction sought with a large enough effect; inconclusive = small, poorly fitted or top-dose-only effect, or another doubt; inactive = no such curve, though single readings can be large; an effect the other way counts as inactive or inconclusive.

Clc1ccc(-c2nnc(COc3ncnc4ccccc34)o2)cc1	none
COCCNC(=O)C1(C(F)(F)F)C/C(=C\CCO)CCCO1 (stereo not drawn)	none (no result: ATXN2 expr inh, S2 tox, uPA surface inh)
O=C(Nc1cccc(S(=O)(=O)Nc2ccccc2Cl)c1)c1ccc(Cl)nc1	TGFb inhibitor 13µM | TGFb CAGA inh 8.2µM | HepG2 tox-2 inactive | CCL64 TGFb inh inactive | COP TGFb inh inactive
COc1ccc(Nc2c3c(nc4ccccc24)CCC3)c(OC)c1	TGFb inhibitor inconclusive
COc1ccc(CCNc2ncnc3sc(C(=O)N4CCCCC4)c(C)c23)cc1OC	none (no result: HepG2 tox-1, Giardia kill, ATXN2 expr inh, uPA surface inh, TGFb inhibitor)
CC(=O)c1ccc(N2CCN(c3ccc(NC(=O)c4ccc(F)cc4)cc3C(=O)O)CC2)cc1	TGFb inhibitor inconclusive (no result: Giardia kill, uPA surface inh)
O=S(=O)(c1ccccc1)N1CCN(Cc2cc3c(cc2Br)OCCO3)CC1	S2 tox inconclusive, TGFb inhibitor inconclusive
COc1nc(Nc2nc3ccccc3c(=O)[nH]2)nc2ccc(C)cc12	S2 tox inconclusive, TGFb inhibitor 5.6µM | TGFb CAGA inh 4.1µM | HepG2 tox-2 4.1µM | CCL64 TGFb inh 1.5µM | COP TGFb inh inactive
Cc1ccccc1C(=O)c1c[nH]c(C(=O)N2CCN(c3ccccc3F)CC2)c1	TGFb inhibitor inconclusive | TGFb CAGA inh 13µM | HepG2 tox-2 inactive | CCL64 TGFb inh inconclusive | COP TGFb inh inactive
C=CC[C@H](CC(=O)N(CCO)Cc1ccccc1)C(=O)N[C@H](COC(=O)[C@@H](CC=C)Cc1ccc(F)cc1)C(C)(C)C	ATXN2 expr inh inconclusive, TGFb inhibitor inconclusive (no result: S2 tox)
CC(C)[C@H](NC(=O)c1ccc(Cl)cc1Cl)C(=O)OCc1nc2ccsc2c(=O)[nH]1	S2 tox inconclusive (no result: ATXN2 expr inh)
COCCCNc1ncnc2sc(C(=O)N3CCCCC3)c(C)c12	none (no result: HepG2 tox-1, Giardia kill, ATXN2 expr inh, uPA surface inh, TGFb inhibitor)
Cc1ccc(NC(=O)/C=C/c2ccc([N+](=O)[O-])s2)c(C)c1	HepG2 tox-1 7.9µM, ATXN2 expr inh 8.9µM, S2 tox inconclusive, TGFb inhibitor 5µM | TGFb CAGA inh inconclusive | HepG2 tox-2 10µM | CCL64 TGFb inh 4.1µM | COP TGFb inh inactive
CCCCN(C(=O)Cc1ccc(S(=O)(=O)N2CCOCC2)s1)c1c(N)n(CCCC)c(=O)[nH]c1=O	TGFb inhibitor inconclusive | TGFb CAGA inh inactive | HepG2 tox-2 inactive | CCL64 TGFb inh inactive | COP TGFb inh inactive
O=C(Nc1cccc(S(=O)(=O)N2CCCCCC2)c1)c1ccc(Cl)nc1	none
CN(C)CC(C(=O)c1ccccc1)c1ccccc1 (stereo not drawn)	HepG2 tox-1 8.9µM, Giardia kill inconclusive, ATXN2 expr inh 22µM, TGFb inhibitor 4µM (no result: S2 tox) | TGFb CAGA inh 5.2µM | HepG2 tox-2 10µM | CCL64 TGFb inh 3.3µM | COP TGFb inh inconclusive
COc1ccc(-c2[nH]c(-c3cc(OC)c4c(c3)OCO4)nc2-c2ccccc2)cc1	TGFb inhibitor inconclusive | TGFb CAGA inh 13µM | HepG2 tox-2 inconclusive | CCL64 TGFb inh inconclusive | COP TGFb inh inactive
COc1ccccc1N1CCN(C(=O)c2ccc(-c3ccc(Cl)cc3)o2)CC1	S2 tox inconclusive, uPA surface inh inconclusive, TGFb inhibitor 8.9µM (no result: ATXN2 expr inh) | TGFb CAGA inh 13µM | HepG2 tox-2 12µM | CCL64 TGFb inh inconclusive | COP TGFb inh inactive
Cc1ccc(Cn2c(C(C)Nc3nc(-c4ccc(Cl)c([N+](=O)[O-])c4)cs3)nc3cc(C(F)(F)F)ccc32)cc1 (stereo not drawn)	none
CC(C)(C)n1ncc2c(=O)n(Cc3ccc(Cl)c(OC(F)(F)F)c3)cnc21	TGFb inhibitor inconclusive (no result: Giardia kill, ATXN2 expr inh, S2 tox, uPA surface inh)
COc1cc(/C=N/n2c(SC)nnc(C(C)(C)C)c2=O)ccc1O	TGFb inhibitor 3.2µM | TGFb CAGA inh inconclusive | HepG2 tox-2 inactive | CCL64 TGFb inh inactive | COP TGFb inh inactive
FC(F)Oc1ccc(-c2csc(=Nc3cccnc3)n2CC2CCCO2)cc1 (stereo not drawn)	TGFb inhibitor inconclusive | TGFb CAGA inh inactive | HepG2 tox-2 inactive | CCL64 TGFb inh inactive | COP TGFb inh inactive
Cc1ccc(NS(=O)(=O)c2ccc(N3CCN(c4ccc(O)cc4)CC3)c([N+](=O)[O-])c2)c(C)c1	ATXN2 expr inh inconclusive, TGFb inhibitor 14µM | TGFb CAGA inh 12µM | HepG2 tox-2 inconclusive | CCL64 TGFb inh inconclusive | COP TGFb inh inactive
CC(C)(C)n1ncc2c(=O)n(Cc3ccc(SC(=O)O)cc3Cl)cnc21	none (no result: Giardia kill, ATXN2 expr inh, S2 tox, uPA surface inh)
CC(=O)c1cccc(-c2cnc3c(NC=O)cc(-c4ccccc4F)cn23)c1	ATXN2 expr inh inconclusive, TGFb inhibitor 6.3µM (no result: Giardia kill, uPA surface inh) | TGFb CAGA inh 6.5µM | HepG2 tox-2 inactive | CCL64 TGFb inh 1.5µM | COP TGFb inh inactive
Cc1cccc(NC(=O)/C=C/c2ccc([N+](=O)[O-])s2)c1	ATXN2 expr inh 8.9µM, S2 tox 8.9µM, TGFb inhibitor inconclusive | TGFb CAGA inh inconclusive | HepG2 tox-2 5.2µM | CCL64 TGFb inh 2.6µM | COP TGFb inh inactive
CCOC(=O)c1cc(-c2ccc(C)cc2)n(CC(=O)NC2CCCCCC2)c1C	TGFb inhibitor inconclusive (no result: Giardia kill, uPA surface inh)
O=C(Nc1ccc(S(=O)(=O)NC2=NCCCCC2)cc1)c1ccc([N+](=O)[O-])s1	ATXN2 expr inh inconclusive, uPA surface inh 10µM, TGFb inhibitor 7.1µM | TGFb CAGA inh 12µM | HepG2 tox-2 inconclusive | CCL64 TGFb inh 21µM | COP TGFb inh inactive
COc1ccccc1OCC(=O)NC1CCSc2ccccc21 (stereo not drawn)	none
